Bioassay records: PubChem, National Center for Advancing Translational Sciences (NCATS)
Sampled rows, rich in hits. Any-hit rate of the full collection: about 8%.
HT1080-NT tox = qHTS for induction of synthetic lethality in tumor cells producing 2HG: qHTS for the HT-1080-NT fibrosarcoma cell line; HT-1080-NT fibrosarcoma viability, CellTiter-Glo ATP luminescence, 48 h; Potency, µM (titrated, usually from 46.1 µM), for inactives: at the highest dose activity, negative = less viability, most hits filed as cytotoxic; 1.6% of 360,000 active; AID 686970, 2013;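 note: NT is the 2HG producing partner of a matched IDH1 knockdown line; 0% = DMSO-treated cells and -100% = media-only wells without cells; nearly all actives have a fitted effect of over 55% in size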
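Compounds were tested in concentration-response format on HT-1080-NT cells for 48 hours at 37 degrees C. Cell viability came from CellTiter-Glo luminescence; curves were classified by r2, response magnitude and activity.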
SW480 rerep = A quantitative high throughput screen for small molecules that induce DNA re-replication in SW480 colon adenocarcinoma cells | SW480 DNA re-replication, Hoechst DNA content imaging, 48 h | Potency, µM (doses to about 46.1 µM), inactives show top-dose re-replication activation, usual class: activators | 1.8% of 340,000 active | AID 624297, 2012; note: % of control where 0% means no effect; nearly all actives have a fitted effect of over 55% in size
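Cells (250 per well) received 23 nL compound or DMSO by pin tool and were kept 48 hr at 37 C, 5% CO2. Nuclei were then stained with Hoechst for 40 min and scanned for DNA content.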
KB-3-1 cytotox = qHTS assay for MDR1-selective chemotherapeutics: Primary screen using the parental adenocarcinoma cell KB-3-1. KB-3-1 viability, CellTiter-Glo ATP luminescence, 72 h. Potency, µM (titrated, usually from 46.1 µM), actives largely listed as cytotoxic. 1.4% of 400,000 active. AID 1347075, 2019; note: % is set by controls: 0 for no effect and ±100 for the full control effect; nearly all actives have a fitted effect of over 60% in size
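Luminescent ATP read-out (CellTiter-Glo) measures survival of drug-naive KB-3-1 cells after 72 h compound exposure at 37 °C. Titration series was screened from lowest to highest concentration, with DMSO vehicle plates as background controls.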
KB-V1 MDR tox = qHTS assay for MDR1-selective chemotherapeutics: Primary screen using the drug-selected MDR subline cells KB-V1; KB-V1 MDR cells viability, CellTiter-Glo, 72 h; Potency, µM (doses to about 46.1 µM), usual class: cytotoxic; 3.4% of 400,000 active; AID 1347076, 2019; note: % is set by controls: 0 for no effect and ±100 for the full control effect; nearly all actives have a fitted effect of over 60% in size
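Drug-selected KB-V1 cells, grown in DMEM lacking phenol red with 10% FBS, receive compound titrations; after three days at 37 degrees C, surviving cell ATP is quantified by CellTiter-Glo luminescence and responses normalized and curve-fitted.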
HT1080 IDH1KD tx = qHTS for induction of synthetic lethality in tumor cells producing 2HG: qHTS for the HT-1080-IDH1KD cell line; Potency, µM (series often up to 46.1 µM), inactives show at the highest dose activity, negative = toxicity, hits mostly cytotoxic; 2% of 360,000 active; HT-1080 IDH1 knockdown viability, ATP luminescence, 48 h;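 note: 0% = DMSO wells and -100% = cell-free medium wells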
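Cytotoxicity counter-line: IDH1KD HT-1080, 48 h, CellTiter-Glo. Curves classed by r2, magnitude and activity.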
MCF10A rerep = A quantitative high throughput screen for small molecules that induce DNA re-replication in MCF 10a normal breast cells | MCF 10A DNA re-replication, Hoechst nuclear intensity, 48 h | Potency, µM (top dose mostly 46.1 µM), for the others: at the top dose activity, positive = re-replication, usual class: activators | 2.9% of 350,000 active | AID 624296, 2012; note: % of control where 0% means no effect; nearly all actives have a fitted effect of over 50% in size
An asterisk follows results filed as active; i = inactive; ? = inconclusive; nt = no result shown; ! = not active in a repeat; [ ] = remark or other dose. Calls come from the whole dose curve; as a rule, active = well fitted curve in the direction sought with a large enough effect; inconclusive = small, poorly fitted or top-dose-only effect, or another doubt; inactive = no such curve, though single readings can be large; an effect the other way counts as inactive or inconclusive. Potency is the fitted concentration of half-maximal effect.

SMILES	HT1080-NT tox	SW480 rerep	KB-3-1 cytotox	KB-V1 MDR tox	HT1080 IDH1KD tx	MCF10A rerep
C=C[C@H]1C(O[C@@H]2O[C@H](CO)[C@@H](O)[C@H](O)[C@H]2O)OC=C2C(=O)N3CCc4cc(OC)c(O)cc4[C@H]3C[C@H]21 (some centres not stated)	0%	6%	i	i	-1%	?
CCc1ccc(NC(=O)Nc2ccon2)cc1	16%	-9%	i	i	23%	-10%
Cc1ccc(S(=O)(=O)Nc2nc3ccccc3nc2Nc2cccc(S(=O)(=O)N3CCCC3)c2)cc1	-23%	?	?	?	-26%	21µM*
COc1ccc(NC(=O)C2Cc3c(-c4ccco4)ccnc3O2)cc1OC (configuration not stated)	-4%	nt	i	?	-23%	nt
CCC(C)Sc1cc(-c2nc3ccc(Cl)cn3c2NC2CCCCC2)ccc1OC (configuration not stated)	-9%	?	?	10µM*!	2%	?
O=C(CN(Cc1cccs1)C(=O)CN1C(=O)COc2ccccc21)NCc1ccco1	1%	-2%	i	13µM*	-17%	-5%
N#Cc1cnn2c(-c3cccc(C(F)(F)F)c3)ccnc12	1%	25%	i	i	0%	0%
Cc1ccc(NS(=O)(=O)c2ccc(NC(=O)C3CCCO3)cc2)cc1 (configuration not stated)	-12%	-4%	i	13µM*	-8%	-2%
CCn1c2ccccc2c2cc(NC(=O)COc3ccccc3OC)ccc21	?	15µM*	4.6µM*	6.5µM*	16µM*	5.8µM*
CCC1CCC/C1=N\NC(=O)c1ccccc1Cl (configuration not stated)	15%	-9%	i	i	15%	?
Cc1ccccc1/C=N/n1c(-c2ccccn2)n[nH]c1=S	7%	-3%	i	i	0%	-3%
N/N=C1\CCCc2c1[nH]c1ccc([N+](=O)[O-])cc21	11%	?	?	4.6µM*	7%	-14%
O=c1c2cccc3c2c(nn1CN1CCOCC1)-c1ccccc1-3	-24%	-1%	4.1µM*	1.6µM*	?	?
C=CCc1cccc(/C=N/NC(=O)C(=O)Nc2ccc(C)cc2)c1O	-10%	4%	i	i	-17%	2%
CC(=O)Nc1cccc(Oc2ncccc2[N+](=O)[O-])c1	10%	-5%	i	i	10%	9%
COc1ccc(C(=O)Nc2cccc([N+](=O)[O-])c2)cc1Br	?	-8%	i	i	-29%	5%
CC1CN(C(=O)c2ccc(CNS(=O)(=O)c3cccc(C(F)(F)F)c3)cc2)CC(C)O1 (configuration not stated)	-5%	-3%[9.22 µM]	i	?	-12%	-21%
COc1cccc(-n2c(SCc3ccccc3C)nc3c([nH]c4ccccc43)c2=O)c1	nt	nt	i	23µM*	nt	nt
C[C@@H]1CN([C@@H](C)CO)C(=O)CCCn2nncc2CO[C@H]1CN(C)S(=O)(=O)c1ccccc1	-8%	nt	i	i	0%	nt
Cc1ccc2nc(/C(C#N)=C\c3ccc(Oc4ccc(C(F)(F)F)cc4[N+](=O)[O-])cc3)[nH]c2c1	?	13µM*	?	?	?	3%
COc1ccccc1OCCOCCOc1ccc(C)cc1[N+](=O)[O-]	7%	9%	i	13µM*	15%	19%
COc1cc(NC(=O)/C=C/c2ccccc2)c(C(=O)O)cc1OC	-4%	8%	i	i	5%	0%
CCOc1cc(C(=O)NC(CC(=O)O)c2ccc(OC3CCCC3)cc2)cc(OCC)c1OCC (configuration not stated)	6%	-5%	i	i	0%	-12%
Cc1ccc(OCC(=O)N(Cc2cccs2)C2CCS(=O)(=O)C2)cc1 (configuration not stated)	-9%	-2%	i	?	-7%	-25%
Cc1ccc(SC(C)C(=O)Nc2ccc(S(=O)(=O)N3CCOCC3)cc2)cc1 (configuration not stated)	12%	1%	i	12µM*	7%	23%
SMILES	HT1080-NT tox	SW480 rerep	KB-3-1 cytotox	KB-V1 MDR tox	HT1080 IDH1KD tx	MCF10A rerep
CCn1c(SCC(=O)Nc2nc(-c3ccc(C)cc3)cs2)nnc1-c1ccccc1	-29%	2%	?	2.6µM*	-23%	14%
COc1cc(N(C)C)ccc1C=c1c2ccccc2n2c1cc(-c1ccccc1)[n+]2C	?	?	1µM*	?	12µM*	8%
O=C(CSC1=NS(=O)(=O)c2ccccc2N1)Nc1cccc(F)c1	-15%	-72%	i	i	-2%	0%
CC(C)CN=C(NS(=O)(=O)c1ccccc1)C(Cl)(Cl)Cl	6.5µM*	6.5µM*	8.2µM*	?	6.5µM*	2.9µM*
COC(=O)c1ccc(C(=O)OC)c(NC(=S)N2CCCCC2C)c1 (configuration not stated)	15%	1%	i	15µM*	8%	1%
CN(c1ccccc1)S(=O)(=O)c1ccc(C(=O)OCC(=O)NC(N)=O)cc1	-3%	?	i	i	-1%	-1%
CCn1cc(C(=O)NCCCOC(C)C)c(=O)c2cc(S(=O)(=O)N3CCC(C)CC3)ccc21	1%	-3%	i	i	4%	8%
CN1CCCC(C#CC(O)(c2ccccc2)c2ccccc2)C1 (configuration not stated)	6%	-5%	i	i	2%	-23%
CCOc1ccc(S(=O)(=O)Nc2ccc3c(c2)n(C)c(=O)n3C)cc1	?	-6%	?	15µM*	-24%	14%
Cc1ccc(NC(=O)COC(=O)CCc2c(C)nc3ncnn3c2C)cc1C	4%	15%	?	i	9%	-7%
CCCNC(=O)c1ccc2c(c1)C1C3CCC(C3)C1C(c1ccccc1)N2 (configuration not stated)	-16%	16%	?	21µM*	-22%	?
CC(=O)c1nc2ccccc2n1CCc1ccccc1	10%	-22%	i	i	8%	1.8µM*
O=C(NCc1ccccc1)c1ccc(OCC2CCCO2)cc1 (configuration not stated)	22%	-11%	i	i	18%	16%
O=C(c1ccc(COc2ccc(Br)cc2)o1)N1N=C(C(F)F)CC1(O)C(F)F (configuration not stated)	?	-2%	i	i	21µM*	?
c1ccc(Nc2ncnc3sccc23)cc1	-7%	-25%	i	i	0%	?
CSc1ccc(Cn2c(C)c(C(=O)NCc3ccccc3C(F)(F)F)sc2=O)cc1	6%	nt	i	?	-29%	nt
